# Results taken from PubChem BioAssay AID1159580 (chemical genetic matrix, 2015).
# About 2,000 (36%) of roughly 5,500 compounds were called active. Another 18% or so got no clear call; they are omitted. Some of the results follow. Values without a mark were called inactive. Rule as the data show it: active = normalized growth mostly below about 0.91 (no sharp cut-off); inconclusive = no clear call, values can overlap the other calls; inactive = mostly above about 0.92.
# Experiment: chemical genetic growth profiling, strain panel (AID 1159580);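 also: tested at 20 µM; growth read once vehicle control cultures reached saturation at 30 °C; 1 = growth at the plate median or of vehicle wells; lower values mean less growth of the strain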
# Conditions: S. cerevisiae deletion strains, growth OD
smiles,measurement,setting,value
COc1c2c(c(CC=C(C)C)c3oc(=O)c(-c4ccc(O)cc4)c(O)c13)OC(C)(C)C=C2,normalized growth,"locus YAL013W, strain DEP1, active compounds read low",0.307 (active)
same,normalized growth,"locus YAL021C, strain ccr4, active compounds read low",0.989
same,normalized growth,"locus YAL026C, strain drs2, active compounds read low",0.87 (active)
same,normalized growth,"locus YAL030W, strain snc1, active compounds read low",0.916 (active)
same,normalized growth,"locus YBL061C, strain skt5, active compounds read low",0.846 (active)
same,normalized growth,"locus YBR009C, strain hhf1, active compounds read low",0.656 (active)
same,normalized growth,"locus YBR021W, strain FUR4, active compounds read low",0.849
same,normalized growth,"locus YBR023C, strain chs3, active compounds read low",0.854 (active)
same,normalized growth,"locus YBR171W, strain sec66, active compounds read low",0.989
same,normalized growth,"locus YBR229C, strain ROT2, active compounds read low",0.997
same,normalized growth,"locus YBR231C, strain swc5, active compounds read low",0.857 (active)
same,normalized growth,"locus YBR279W, strain paf1, active compounds read low",0.972
same,normalized growth,"locus YCL011C, strain gbp2, active compounds read low",0.759 (active)
same,normalized growth,"locus YCL016C, strain dcc1, active compounds read low",0.938
same,normalized growth,"locus YCL029C, strain bik1, active compounds read low",0.677 (active)
same,normalized growth,"locus YCL061C, strain MRC1, active compounds read low",0.816 (active)
same,normalized growth,"locus YCL069W, strain vba3, active compounds read low",0.812 (active)
same,normalized growth,"locus YCR088W, strain abp1, active compounds read low",0.944
same,normalized growth,"locus YDL005C, strain med2, active compounds read low",0.925
same,normalized growth,"locus YDL035C, strain GPR1, active compounds read low",0.861
same,normalized growth,"locus YDL040C, strain nat1, active compounds read low",0.992
same,normalized growth,"locus YDL074C, strain BRE1, active compounds read low",0.325 (active)
same,normalized growth,"locus YDL101C, strain DUN1, active compounds read low",0.862 (active)
same,normalized growth,"locus YDL185W, strain tfp1, active compounds read low",1.02
same,normalized growth,"locus YDL192W, strain arf1, active compounds read low",0.414 (active)
same,normalized growth,"locus YDR001C, strain nth1, active compounds read low",0.989
same,normalized growth,"locus YDR069C, strain doa4, active compounds read low",1.01
same,normalized growth,"locus YDR101C, strain arx1, active compounds read low",0.775 (active)
same,normalized growth,"locus YDR137W, strain rgp1, active compounds read low",0.819 (active)
same,normalized growth,"locus YDR150W, strain NUM1, active compounds read low",1.01
same,normalized growth,"locus YDR159W, strain sac3, active compounds read low",0.383 (active)
same,normalized growth,"locus YDR162C, strain NBP2, active compounds read low",0.642 (active)
same,normalized growth,"locus YDR195W, strain ref2",0.459 (active)
same,normalized growth,"locus YDR297W, strain sur2, active compounds read low",0.847 (active)
same,normalized growth,"locus YDR318W, strain mcm21, active compounds read low",0.681 (active)
same,normalized growth,"locus YDR334W, strain swr1, active compounds read low",0.99
same,normalized growth,"locus YDR335W, strain msn5, active compounds read low",0.851 (active)
same,normalized growth,"locus YDR388W, active compounds read low",0.912 (active)
same,normalized growth,"locus YDR392W, strain spt3, active compounds read low",0.103 (active)
same,normalized growth,"locus YDR502C, strain sam2, active compounds read low",0.768 (active)
same,normalized growth,"locus YEL003W, strain gim4, active compounds read low",0.766 (active)
same,normalized growth,"locus YEL037C, strain rad23, active compounds read low",0.992
same,normalized growth,"locus YEL061C, strain CIN8 (second series), active compounds read low",0.765 (active)
same,normalized growth,"locus YER015W, strain faa2, active compounds read low",0.845 (active)
same,normalized growth,"locus YER016W, strain bim1, active compounds read low",0.969
same,normalized growth,"locus YER110C, active compounds read low",0.938
same,normalized growth,"locus YER111C, strain swi4, active compounds read low",0.518 (active)
same,normalized growth,"locus YER155C, strain BEM2 (second series), active compounds read low",0.536 (active)
same,normalized growth,"locus YER155C, strain BEM2, active compounds read low",0.277 (active)
same,normalized growth,"locus YER167W, strain BCK2, active compounds read low",0.806 (active)
same,normalized growth,"locus YFR010W, strain ubp6, active compounds read low",0.977
same,normalized growth,"locus YGL078C, strain dbp3, active compounds read low",0.98
same,normalized growth,"locus YGL086W, strain mad1, active compounds read low",0.683 (active)
same,normalized growth,"locus YGL167C, strain pmr1, active compounds read low",0.976
same,normalized growth,"locus YGL173C, strain kem1, active compounds read low",0.9 (active)
same,normalized growth,"locus YGL227W, strain vid30, active compounds read low",0.765 (active)
same,normalized growth,"locus YGL240W, strain doc1, active compounds read low",0.903
same,normalized growth,"locus YGL248W, strain PDE1, active compounds read low",0.763 (active)
same,normalized growth,"locus YGL253W, strain hxk2, active compounds read low",0.838 (active)
same,normalized growth,"locus YGR078C, strain PAC10, active compounds read low",0.633 (active)
same,normalized growth,"locus YGR135W, strain pre9, active compounds read low",0.907
same,normalized growth,"locus YGR229C, strain SMI1, active compounds read low",0.409 (active)
same,normalized growth,"locus YGR252W, strain gcn5, active compounds read low",0.696 (active)
same,normalized growth,"locus YHR013C, strain ard1, active compounds read low",1.03
same,normalized growth,"locus YHR027C, strain rpn1, active compounds read low",0.942
same,normalized growth,"locus YHR079C, strain IRE1 (second series), active compounds read low",0.868 (active)
same,normalized growth,"locus YHR094C, strain hxt1, active compounds read low",0.832 (active)
same,normalized growth,"locus YHR129C, strain ARP1, active compounds read low",0.61 (active)
same,normalized growth,"locus YHR142W, strain chs7, active compounds read low",0.512 (active)
same,normalized growth,"locus YHR200W, strain rpn10, active compounds read low",0.889 (active)
same,normalized growth,"locus YIL066C, strain RNR3, active compounds read low",0.708 (active)
same,normalized growth,"locus YIL073C, strain SPO22, active compounds read low",0.963
same,normalized growth,"locus YIL125W, strain kgd1, active compounds read low",0.911 (active)
same,normalized growth,"locus YIR030C, strain dcg1, active compounds read low",0.773 (active)
same,normalized growth,"locus YJL092W, strain hpr5, active compounds read low",0.932
same,normalized growth,"locus YJL095W, strain BCK1 (second series), active compounds read low",0.799 (active)
same,normalized growth,"locus YJL095W, strain BCK1, active compounds read low",0.352 (active)
same,normalized growth,"locus YJL115W, strain asf1, active compounds read low",1.02
same,normalized growth,"locus YJL129C, strain trk1, active compounds read low",0.648 (active)
same,normalized growth,"locus YJL134W, strain LCB3, active compounds read low",0.977
same,normalized growth,"locus YJL154C, strain vps35, active compounds read low",0.982
same,normalized growth,"locus YJL164C, strain tpk1, active compounds read low",0.747 (active)
same,normalized growth,"locus YJL166W, strain qcr8, active compounds read low",0.679 (active)
same,normalized growth,"locus YJL168C, strain set2, active compounds read low",0.985
same,normalized growth,"locus YJL187C, strain SWE1 (second series), active compounds read low",0.837 (active)
same,normalized growth,"locus YJL187C, strain SWE1, active compounds read low",0.877 (active)
same,normalized growth,"locus YKL009W, strain mrt4, active compounds read low",0.925
same,normalized growth,"locus YKL068W, active compounds read low",0.982
same,normalized growth,"locus YKL085W, strain MDH1 (second series), active compounds read low",0.909 (active)
same,normalized growth,"locus YKL085W, strain MDH1, active compounds read low",0.909 (active)
same,normalized growth,"locus YKL160W, strain elf1, active compounds read low",0.95
same,normalized growth,"locus YKL190W, strain CNB1, active compounds read low",0.851 (active)
same,normalized growth,"locus YKR001C, strain vps1, active compounds read low",0.381 (active)
same,normalized growth,"locus YKR026C, strain gcn3, active compounds read low",0.971
same,normalized growth,"locus YKR091W, strain srl3, active compounds read low",0.991
same,normalized growth,"locus YLL001W, strain dnm1, active compounds read low",0.848 (active)
same,normalized growth,"locus YLL026W, active compounds read low",0.848 (active)
same,normalized growth,"locus YLL041C, strain sdh2, active compounds read low",0.984
same,normalized growth,"locus YLR027C, strain aat2, active compounds read low",0.72 (active)
same,normalized growth,"locus YLR039C, strain RIC1, active compounds read low",0.444 (active)
same,normalized growth,"locus YLR058C, strain SHM2, active compounds read low",0.782 (active)
same,normalized growth,"locus YLR102C, strain apc9, active compounds read low",0.847 (active)
same,normalized growth,"locus YLR221C, strain rsa3, active compounds read low",0.674 (active)
same,normalized growth,"locus YLR258W, strain gsy2, active compounds read low",0.824 (active)
same,normalized growth,"locus YLR262C, strain YPT6 (second series), active compounds read low",0.584 (active)
same,normalized growth,"locus YLR268W, strain sec22, active compounds read low",0.693 (active)
same,normalized growth,"locus YLR320W, strain mms22, active compounds read low",0.65 (active)
same,normalized growth,"locus YLR342W, strain FKS1 (second series), active compounds read low",0.812
same,normalized growth,"locus YLR342W, strain FKS1, active compounds read low",0.907 (active)
same,normalized growth,"locus YLR357W, strain rsc2, active compounds read low",1.01
same,normalized growth,"locus YLR370C, strain arc18, active compounds read low",0.965
same,normalized growth,"locus YLR371W, strain rom2, active compounds read low",0.519 (active)
same,normalized growth,"locus YLR384C, strain iki3, active compounds read low",1
same,normalized growth,"locus YLR418C, strain cdc73, active compounds read low",0.214 (active)
same,normalized growth,"locus YML016C, strain PPZ1, active compounds read low",0.904 (active)
same,normalized growth,"locus YML032C, strain rad52, active compounds read low",0.63 (active)
same,normalized growth,"locus YML120C, strain ndi1, active compounds read low",0.467 (active)
same,normalized growth,"locus YML124C, strain tub3, active compounds read low",0.858 (active)
same,normalized growth,"locus YMR058W, strain fet3, active compounds read low",0.834 (active)
same,normalized growth,"locus YMR078C, strain ctf18, active compounds read low",0.537 (active)
same,normalized growth,"locus YMR125W, strain sto1, active compounds read low",0.866 (active)
same,normalized growth,"locus YMR129W, active compounds read low",0.915 (active)
same,normalized growth,"locus YMR205C, strain PFK2, active compounds read low",0.664 (active)
same,normalized growth,"locus YMR223W, strain ubp8, active compounds read low",0.792 (active)
same,normalized growth,"locus YMR231W, strain pep5, active compounds read low",0.999
same,normalized growth,"locus YMR263W, strain SAP30, active compounds read low",0.866 (active)
same,normalized growth,"locus YMR307W, strain GAS1, active compounds read low",0.48 (active)
same,normalized growth,"locus YNL067W, strain RPL9B, active compounds read low",0.938
same,normalized growth,"locus YNL071W, strain lat1, active compounds read low",0.484 (active)
same,normalized growth,"locus YNL128W, strain TEP1, active compounds read low",0.906
same,normalized growth,"locus YNL209W, strain ssb2, active compounds read low",0.935
same,normalized growth,"locus YNL233W, strain BNI4, active compounds read low",0.635 (active)
same,normalized growth,"locus YNL248C, strain rpa49, active compounds read low",0.973
same,normalized growth,"locus YNL250W, strain rad50, active compounds read low",1.05
same,normalized growth,"locus YNL271C, strain bni1, active compounds read low",0.976
same,normalized growth,"locus YNL298W, strain CLA4, active compounds read low",0.95
same,normalized growth,"locus YNL307C, strain MCK1, active compounds read low",0.24 (active)
same,normalized growth,"locus YNL322C, strain KRE1 (second series), active compounds read low",1.03
same,normalized growth,"locus YNL322C, strain KRE1, active compounds read low",0.88 (active)
same,normalized growth,"locus YNR049C, strain mso1, active compounds read low",0.987
same,normalized growth,"locus YNR052C, strain pop2, active compounds read low",0.546 (active)
same,normalized growth,"locus YOL012C, strain htz1",0.365
same,normalized growth,"locus YOL147C, strain pex11, active compounds read low",0.481 (active)
same,normalized growth,"locus YOR001W, strain rrp6, active compounds read low",0.797 (active)
same,normalized growth,"locus YOR061W, strain CKA2, active compounds read low",0.939
same,normalized growth,"locus YOR069W, strain VPS5, active compounds read low",0.896 (active)
same,normalized growth,"locus YOR070C, strain gyp1, active compounds read low",0.793 (active)
same,normalized growth,"locus YOR080W, strain dia2, active compounds read low",0.946
same,normalized growth,"locus YOR083W, strain WHI5, active compounds read low",0.876 (active)
same,normalized growth,"locus YOR106W, strain vam3, active compounds read low",0.883
same,normalized growth,"locus YOR136W, strain idh2, active compounds read low",0.867 (active)
same,normalized growth,"locus YOR144C, strain elg1, active compounds read low",0.592 (active)
same,normalized growth,"locus YOR184W, strain ser1, active compounds read low",0.217 (active)
same,normalized growth,"locus YOR265W, strain rbl2, active compounds read low",0.919 (active)
same,normalized growth,"locus YOR270C, strain vph1, active compounds read low",0.549 (active)
same,normalized growth,"locus YOR290C, strain snf2, active compounds read low",0.631 (active)
same,normalized growth,"locus YOR316C, strain cot1, active compounds read low",0.924
same,normalized growth,"locus YPL051W, strain arl3, active compounds read low",0.787 (active)
same,normalized growth,"locus YPL078C, strain atp4, active compounds read low",0.802 (active)
same,normalized growth,"locus YPL106C, strain sse1, active compounds read low",0.913
same,normalized growth,"locus YPL240C, strain hsp82, active compounds read low",0.853 (active)
same,normalized growth,"locus YPR119W, strain clb2, active compounds read low",0.735 (active)
same,normalized growth,"locus YPR141C, strain kar3, active compounds read low",0.977
same,normalized growth,"locus YPR163C, strain tif3, active compounds read low",0.463 (active)
same,normalized growth,"locus YPR167C, strain met16, active compounds read low",0.751 (active)
same,normalized growth,"strain wtn01, active compounds read low",0.747 (active)
